p53ts 32C kill = qHTS Screen for Compounds that Selectively Target Cancer Cells with p53 Mutations: Cytotoxicity of p53ts Cells at the Permissive Temperature; H1299-p53A138V at 32C, ATP luminescence viability, 24 h; Potency, µM (doses to about 46.1 µM), for the others: top-dose activity change, negative = cytotoxicity, hits mostly cytotoxic; actives 0.93% (n = 130,000);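 also: 0% = DMSO and -100% = full killing by reference compound; nearly all actives have a fitted effect of over 55% in size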
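Cells: H1299 p53ts (A138V), 600/well, pre-incubated 16–30 h at 37C. Cpd up to 46 uM, 24 h, 32C. Readout: ATPlite luminescence, 20 min RT. Normalization: DMSO vs tamoxifen 100 uM. AC50 by Hill equation.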
IkB sig inh = IkB Signaling | ABC-DLBCL IkBa-CBG/CBR dual luciferase ratio, 4 h; response scale: scaled: untreated 0%, proteasome inhibitor 100% | Potency, µM (series often up to 57.1 µM), for inactives: at the highest dose IkBa stabilization activation | AID 445, 2006 | actives 0.04% (n = 110,000); active = well fitted curve in the direction sought with a large enough effect in the signal ratio, not every such curve was filed as active; inconclusive = small, poorly fitted or top-dose-only effect, or a change in a side signal; the % refers to the signal ratio;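 also: the direction sought is a rising ratio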
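In this assay, an IκBα–CBG68 fusion accumulates when IKK-driven degradation is blocked; native CBR normalizes for cell number. OCI-Ly3 cells were treated 4 h with compound and doxycycline, then green and red light read after Chroma-Glo addition.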
Peg3 imprint = qHTS Assay for Compounds that Induce Erasure of Genomic Imprints; mouse ES Peg3-LacZ reporter, beta-gal luminescence, 40 h; Potency, µM (doses to about 60.7 µM), without a hit: top-dose activity change, positive = activation, usual class: activators; actives 0.02% (n = 110,000); AID 1948, 2009
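Gelatin-coated wells received 300 freshly trypsinized female ES cells with a Peg3LacZ-Neo reporter on the maternal allele, then incubated 40 hours at 37C. BetaGlo was added for 5 minutes at room temperature before a single luminescence read.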
p53ts 39C tox = qHTS Screen for Compounds that Selectively Target Cancer Cells with p53 Mutations: Cytotoxicity of p53ts Cells at the Nonpermissive Temperature; AID 902, 2007; Potency, µM (series often up to 46.1 µM), without a hit: top-dose activity change, negative = cell killing, most hits filed as cytotoxic; actives 1.5% (n = 130,000); H1299-p53A138V viability at 39C, ATP luminescence, 24 h; also: % is scaled to controls: 0 for no effect and ±100 for the full control effect; nearly all actives have a fitted effect of over 55% in size
An asterisk follows results filed as active; ? = inconclusive; · = not tested or not shown; ! = not active in a repeat; [ ] = another dose, or the depositor's remark. Rows were chosen to be rich in hits. Some 1.7% of all compounds tested hit in one or more screens of this group. Unless noted, calls follow the shape of the dose curve; as a rule, active = well fitted curve in the direction sought with a large enough effect; inconclusive = small, poorly fitted or top-dose-only effect, or another doubt; inactive = no such curve, though single readings can be large; an effect the other way counts as inactive or inconclusive. Potency is read from the fitted curve at half-maximal effect.

SMILES | p53ts 32C kill | IkB sig inh | Peg3 imprint | p53ts 39C tox
c1ccc(-c2noc(-c3ccco3)n2)nc1 | -30% | ? | -91% | ?
CCc1ccc(CNC(=O)c2cc(-c3ccc(Cl)s3)nc3ccccc23)cc1 | -1% | 0% | 1%[10.9 µM] | 13%
Cc1ccc2[nH]c(-c3ccc(F)cc3F)cc(=O)c2c1 | · | · | -15%[97.3 µM] | ·
CCCCN(C)CCCNC(=O)c1cc(-c2ccc(Br)s2)nc2ccccc12 | -11% | -5% | -7%[10.9 µM] | 13µM*
COc1ccc(-c2nnc(SCC(=O)NC3CCCC3)nc2-c2ccc(OC)c(OC)c2)cc1OC | -7% | 1% | -9%[10.9 µM] | 4%
Cc1ccc(NC(=O)c2cc(C)n(-c3ccccc3)c2C)cc1 | · | · | · | 7.1µM*
COC(=O)c1ccc(C(NC(=O)OCc2ccccc2)/C(F)=C/[C@@H](C)C(=O)NCc2ccc(OC)c(OC)c2)cc1 (some centres not stated) | ? | · | -15% | 13µM*
c1cnc2c(c1)ccc1cccnc12 | ? | 1%[11.4 µM] | -54% | 3.2µM*
COc1ccccc1CN1CCC2(CC1)CCN(S(=O)(=O)c1ccccc1)CC2 | -10% | 2%[11.4 µM] | · | -4%
O=C(Nc1ccccc1)c1ccc(Cc2nc3ccccc3[nH]2)cc1 | -5% | · | · | -6%
Cc1ccc(S(=O)(=O)NCCc2csc(-c3cccc(F)c3)n2)cc1 | 7% | ? | -21%[10.9 µM] | 16µM*
CCc1c(C)c2ccc(O)c(CN3CCN(c4ccc(OC)cc4)CC3)c2oc1=O | ? | -3% | -14%[10.9 µM] | 7.9µM*
S=C(S)NCCN1CCNCC1 | 8%[9.22 µM] | -1%[11.4 µM] | 2%[10.9 µM] | 5%[9.22 µM]
COc1ccc(-c2nc3cc(NC(=O)Cc4ccc(Cl)cc4)ccc3o2)cc1OC | 10µM* | ? | -21%[10.9 µM] | 7.9µM*
COc1cc(C)cc(OC)c1/C=C\C(=O)O | -3%[9.22 µM] | 0%[11.4 µM] | -6%[10.9 µM] | 1%[9.22 µM]
Cc1nn(Cc2ccc(Cl)c(Cl)c2)c(C)c1NC(=O)c1cc(-c2ccc3c(c2)OCO3)on1 | 20µM* | ? | -42% | ?
CN=c1scc(C)n1/N=C/c1ccc2c(c1)OCO2 | 5µM* | ? | -85% | 5µM*
Cc1ccc2nc(-c3cccnc3)oc2c1 | ? | -2% | -71% | ?
O=S(=O)(c1cccc2c(Cl)cccc12)N1CCCNCC1 | -3% | ? | -16% | 16µM*
CN1CCN(c2ncc3ncc(=O)n(CCC#N)c3n2)CC1 | 3% | 2%[11.4 µM] | -5% | -5%
Cc1cc(C(=O)Nc2sc3c(c2C#N)CCC(C)C3)no1 (configuration not stated) | 1% | -1% | -13% | -3%
O=c1cc(-c2ccccc2)nc2cc(-c3ccc(F)cc3)[nH]n12 | -20% | ? | -37%[10.9 µM] | 10µM*
Cc1ccc(CCNC(=O)c2ccc3c(c2)nc2n3CCOC2)cc1 | -10% | 0% | 12%[10.9 µM] | -17%
COc1ccc(C(=O)Nc2ccc3nc(SCC(=O)N4CCOCC4)sc3c2)cc1 | -6% | ? | -12%[10.9 µM] | 18%
CCOc1ccccc1NC(=O)c1c(NC(=O)c2cccc(C)c2)sc2c1CCCC2 | 0% | 3% | -9%[10.9 µM] | 2%
SMILES | p53ts 32C kill | IkB sig inh | Peg3 imprint | p53ts 39C tox
Nc1ncnc2c1ncn2[C@@H]1O[C@@H](COP(=O)(O)OP(=O)(O)OP(=O)(O)OP(=O)(O)OC[C@@H]2O[C@@H](n3cnc4c(N)ncnc43)[C@@H](O)[C@H]2O)[C@H](O)[C@@H]1O | 42% | 1% | · | 49%
Nc1nc(N)c2nc(-c3ccccc3)c(N)nc2n1 | 13µM*! | ? | -10% | -7%
COc1cc(C)cc2oc(=O)c(CC(=O)NCc3cccc(Cl)c3)c(C)c12 | 0% | -1% | -4%[10.9 µM] | -18%
N#C/C(=C\c1ccc(-c2ccc(F)cc2F)o1)c1nc2ccccc2[nH]1 | 16µM* | -11% | -13%[10.9 µM] | 6.3µM*
CCN(CCN(C)C)C(=O)C1CCN(S(=O)(=O)c2c(C)noc2/C=C/c2ccccc2F)CC1 | -21% | -2% | 6%[10.9 µM] | 13µM*
NC(=O)c1ncn([C@@H]2O[C@@H](CO)[C@@H](O)[C@H]2O)n1 | · | 8% | · | ·
Nc1ccc2ncccc2c1 | ? | 3% | -28% | 3.2µM*
COc1cc(S(=O)(=O)n2c(C)nc3ccccc32)ccc1F | -6% | 4% | 9% | 8%
Cc1ccc2cccnc2c1 | -18%[1.84 µM] | 2% | 3% | 6%
CN[C@@H]1[C@H](O[C@@H]2O[C@H](C)[C@@](O)(CO)[C@H]2O[C@H]2[C@H](O)[C@H](O)[C@H](N=C(N)N)[C@@H](O)[C@@H]2N=C(N)N)O[C@@H](CO)[C@H](O)[C@H]1O | · | · | -4% | ·
Cc1oc(-c2ccc3c(c2)OCCO3)cc1C(=O)O | 20µM* | ? | -94% | ?
CN(C)S(=O)(=O)c1ccc(NC(=O)c2ccccn2)cc1 | 13µM* | 2% | 22% | 10µM*
COc1ccc(C(=O)COC(=O)c2cccc(NC(=O)c3ccc(OC)c(OC)c3)c2)cc1 | ? | ? | -75%[10.9 µM] | 16µM*
Cc1cc(C)n(-c2ccc(C(=O)Nc3ccccn3)cc2)n1 | 13µM* | ? | -67% | 10µM*
Cc1cc(-c2ccc(N=Nc3ccc4c(S(=O)(=O)O)cc(S(=O)(=O)O)c(N)c4c3O)c(C)c2)ccc1N=Nc1ccc2c(S(=O)(=O)O)cc(S(=O)(=O)O)c(N)c2c1O | 13µM* | ? | -44% | 16µM*
CCc1ccc(-c2cn3nc(CC)sc3n2)cc1 | 13µM* | 73% | -12%[10.9 µM] | 6.3µM*
C=CCNc1nc(-c2cc3ccccc3o2)cs1 | 14µM* | · | · | ?
Cc1cccc(C#Cc2ccccc2)n1 | 13µM* | 0% | -44% | ?
CCCC(=O)Nc1ccc(-c2nc3cc(C)c(C)cc3o2)cc1 | -6% | 0% | -18% | 6%
N=C1N=C(N)c2cc3ccccc3cc21 | 12%[1.84 µM] | ? | -15% | ?
Cc1nn(-c2nc3ccccc3s2)c(C)c1Oc1ccccc1O | 13µM* | ? | -19% | ?
CCCCS(=O)(=O)c1nc(-c2ccc(Br)cc2)cc(-c2ccccc2)c1C#N | 2µM* | 3.2µM* | -37%[10.9 µM] | ?
Cc1ccc(Cn2c(SCC(=O)NCc3ccccc3)nc3ccsc3c2=O)cc1 | 0% | -2% | 20%[10.9 µM] | 16µM*

High-throughput results: PubChem BioAssay, National Center for Advancing Translational Sciences (NCATS)
